Source: PubChem BioAssay (Tox21)
Results filed as inconclusive are left out. Calls of active or inactive are those of the source. Unless noted, the call rests on the fitted dose curve; in most records, active means well fitted curve in the direction sought with a large enough effect in the repeat runs; inconclusive means weak or mixed curves; inactive means no such curve, though single readings can be large; an effect the other way counts as inactive or inconclusive.

Legend:
[1] = qHTS assay for small molecule agonists of the p53 signaling pathway (AID 651631; calls by dose curve; further: nearly all actives have a fitted effect of over 15% in size)
How it was run: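 Readout was fluorescence from the LiveBLAzer FRET substrate, applied for 2 h at room temperature after 16 h compound exposure at 37 °C. Cells were the p53RE-bla HCT-116 line, with beta-lactamase driven by p53 response elements.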

[2] = qHTS assay for small molecules that induce genotoxicity in human embryonic kidney cells expressing luciferase-tagged ATAD5 (AID 651632); further: nearly all actives have a fitted effect of over 15% in size
How it was run: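 HEK293T cells carrying luciferase-tagged ATAD5 were given compound or DMSO vehicle and incubated 16 hr at 37C, 5% CO2. Luciferase activity was read after 30 min at room temperature with Amplite; a rise signals genotoxic stress.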

[3] = qHTS assay for small molecule agonists of the p53 signaling pathway - cell viability (AID 651633; calls by dose curve; further: series mostly up to about 83 µM; nearly all actives have a fitted effect of over 30% in size)
How it was run: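 Viability counter-read: CellTiter-Glo luminescence (30 min, room temperature) in the same p53RE-bla plates. These plates had been exposed to compounds for 16 h at 37 C.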

[4] = qHTS assay for small molecule disruptors of the mitochondrial membrane potential - cell viability (AID 720634; calls by dose curve;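 further: human HepG2 liver cancer cells; series mostly up to about 83 µM; nearly all actives have a fitted effect of over 20% in size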)
How it was run: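 HepG2 cells, 2,000 per well, attached overnight, then treated 1 hr at 37 C, 5% CO2. Viability read as ATP by CellTiter-Glo luminescence after 30 min at room temperature. Read in the same wells as the m-MPI membrane-potential dye assay.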

[5] = qHTS assay for small molecule disruptors of the mitochondrial membrane potential (AID 720635); further: potency means the concentration at half of the fitted maximal effect
How it was run: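 Mitochondrial membrane potential tracked with Mito-MPS dye, red aggregates (ex 540/em 590 nm) against green monomers (ex 490/em 535 nm). Compound treatment 1 hr at 37C, dye 30 min in HepG2.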

[6] = qHTS assay to test for compound auto fluorescence at 535 nm (green) in HepG2 cells (AID 720675)
[7] = qHTS assay to test for compound auto fluorescence at 460 nm (blue) in HEK293 cells (AID 720678)
How it was run: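 HEK293 cells (2,000/well, medium with 10% dialyzed FBS) attached 4-5 hr, then exposed to compound overnight at 37C, 5% CO2. Blue fluorescence read at 405/460 nm, with triamterene as reference fluorophore.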

[8] = qHTS assay to test for compound auto fluorescence at 590 nm (red) in HEK293 cells (AID 720679)
How it was run: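 HEK293 cells (2,000/well, 10% dialyzed FBS) attached 4-5 hr, then dosed with compound or DMSO and incubated overnight at 37C, 5% CO2. Red fluorescence read at 540/590 nm, Rose Bengal sodium as reference fluorophore.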

[9] = qHTS assay to test for compound auto fluorescence at 535 nm (green) in HEK293 cells (AID 720680)
[10] = qHTS assay to test for compound auto fluorescence at 460 nm (blue) in HEK293 cell free culture (AID 720681)
How it was run: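 Blue fluorescence (Ex 405/Em 460 nm, triamterene-equivalent) was read immediately after pin transfer of compound or DMSO into medium (DMEM, 10% FBS) without cells.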

[11] = qHTS assay to test for compound auto fluorescence at 535 nm (green) in HEK293 cell free culture (AID 720682)
How it was run: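 Compounds were pin-transferred into cell-free DMEM with 10% FBS, and green fluorescence was read at excitation 485 nm and emission 535 nm. Intensities were expressed as fluorescein-equivalent values.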

[12] = qHTS assay to test for compound auto fluorescence at 590 nm (red) in HEK293 cell free culture (AID 720683)
How it was run: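 Red-channel autofluorescence of compounds in culture medium (DMEM, 10% FBS), no cells, measured at 540/590 nm. Rose Bengal sodium is the reference fluorophore for equivalence.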

[13] = qHTS assay to test for compound auto fluorescence at 590 nm (red) in HepG2 cell free culture (AID 720684)
How it was run: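 Plate contents were MEM with 10% FBS plus test compound or DMSO, no cells. Fluorescence was recorded with 540 nm excitation and 590 nm emission.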

[14] = qHTS assay to test for compound auto fluorescence at 460 nm (blue) in HepG2 cell free culture (AID 720685)
How it was run: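 Compound (23 nL) or DMSO pinned into cell-free MEM with 10% FBS; blue fluorescence read at 405/460 nm excitation/emission, expressed as auto-fluorescence equivalency to triamterene.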

[15] = target: Glucocorticoid receptor (Homo sapiens) (UniProt P04150); test: qHTS assay to identify small molecule agonists of the glucocorticoid receptor (GR) signaling pathway (AID 720691; active means well fitted activation curve with a large enough effect in the signal ratio in the repeat runs, not every such curve was filed as active; the % refers to the signal ratio)
Glucocorticoid receptor (Homo sapiens), sequence (P04150 whole entry, looked up): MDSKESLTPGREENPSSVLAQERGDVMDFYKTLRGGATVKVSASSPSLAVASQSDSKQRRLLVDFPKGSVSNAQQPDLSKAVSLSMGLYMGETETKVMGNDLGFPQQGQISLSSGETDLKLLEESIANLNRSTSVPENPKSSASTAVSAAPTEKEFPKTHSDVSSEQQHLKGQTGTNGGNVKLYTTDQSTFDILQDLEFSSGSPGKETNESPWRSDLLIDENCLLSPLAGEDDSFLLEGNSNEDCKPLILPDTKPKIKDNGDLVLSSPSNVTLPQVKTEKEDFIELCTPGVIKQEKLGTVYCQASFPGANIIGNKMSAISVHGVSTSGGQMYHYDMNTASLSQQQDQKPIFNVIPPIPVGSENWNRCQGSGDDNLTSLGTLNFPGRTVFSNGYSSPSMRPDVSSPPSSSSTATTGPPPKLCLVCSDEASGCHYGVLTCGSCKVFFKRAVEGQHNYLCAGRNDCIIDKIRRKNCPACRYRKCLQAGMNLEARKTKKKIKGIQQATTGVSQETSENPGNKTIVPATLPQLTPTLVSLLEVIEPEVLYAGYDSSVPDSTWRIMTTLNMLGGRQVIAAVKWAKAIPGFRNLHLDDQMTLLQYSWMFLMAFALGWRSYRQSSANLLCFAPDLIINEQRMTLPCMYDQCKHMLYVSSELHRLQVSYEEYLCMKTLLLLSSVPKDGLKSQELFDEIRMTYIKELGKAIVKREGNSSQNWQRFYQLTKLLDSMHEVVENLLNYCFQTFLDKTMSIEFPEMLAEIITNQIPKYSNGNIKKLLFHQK
How it was run: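 GR-bla HeLa cells carrying a GRE-driven beta-lactamase reporter, exposed to compounds for 18 h at 37 C. Reporter activation read as fluorescence after 2 h with LiveBLAzer B/G FRET substrate at room temperature.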

[16] = target: Glucocorticoid receptor (Homo sapiens) (UniProt P04150); test: qHTS assay to identify small molecule antagonists of the glucocorticoid receptor (GR) signaling pathway (AID 720692; active means well fitted inhibition curve with a large enough effect in the signal ratio in the repeat runs, not every such curve was filed as active; the % refers to the signal ratio)
How it was run: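 GR-bla HeLa cells carrying a GRE-driven beta-lactamase reporter received compound after 4 h plating, then dexamethasone (5 nM final). After 18 h at 37C, the FRET substrate was loaded for 2 h at room temperature and fluorescence read.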

[17] = qHTS assay to test for compound auto fluorescence at 590 nm (red) in HepG2 cells (AID 720674)
How it was run: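 Red autofluorescence (Ex/Em 540/590 nm, Rose Bengal sodium equivalents) was measured in HepG2 cells, 2,000 per well in MEM plus 10% FBS, plated overnight at 37 C. Readings were taken 1 hr after adding 23 nL compound or DMSO, at 37 C and 5% CO2.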

[18] = qHTS assay to test for compound auto fluorescence at 535 nm (green) in HepG2 cell free culture (AID 720686)
[19] = qHTS assay to test for compound auto fluorescence at 460 nm (blue) in HepG2 cells (AID 720687)
How it was run: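 Blue-channel autofluorescence (Ex/Em 405/460 nm, triamterene-equivalent) was measured after 1 hr compound exposure at 37 C, 5% CO2. Cells were HepG2, plated overnight at 37 C in MEM plus 10% FBS.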

[20] = qHTS assay for small molecules that induce genotoxicity in human embryonic kidney cells expressing luciferase-tagged ATAD5 - cell viability (AID 651634; calls by dose curve; further: nearly all actives have a fitted effect of over 25% in size)
How it was run: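 HEK293T cells carrying luciferase-tagged ATAD5, 2,000 cells/well, exposed to compound for 15.5 hr at 37C. Viability read as live-cell protease activity by CellTiter-Fluor fluorescence after 30 min at 37C.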
On the % scale 0 is the no-effect control and ±100 the full control effect.

CC1(C)C2=CCCC(C)(C)[C@]23CC[C@H]1C3
inactive: Potency [1] | Potency [2] | Potency [3] | Potency [4] | Potency [5] | outcome [6] | Potency [7] | outcome [8] | outcome [9] | Potency [10] | outcome [11] | outcome [12] | outcome [13] | Potency [14] | Potency [15] | Potency [16]

Fc1ccccc1[C@@H](F)COC1CCC(Nc2ncnc3[nH]ncc23)CC1 (stereo partly specified)
inactive: Potency [1] | Potency [2] | Potency [3] | Potency [4] | outcome [17] | outcome [6] | Potency [7] | outcome [8] | outcome [9] | Potency [10] | outcome [11] | outcome [12] | outcome [13] | Potency [14] | outcome [18] | Potency [19] | Potency [15]
active: Potency [5] 2730 nM

CC1CC(O)CC(C)(C)C1 (stereo unspecified)
inactive: Potency [1] | Potency [2] | Potency [3] | Potency [20] | outcome [17] | outcome [6] | Potency [7] | outcome [8] | outcome [9] | Potency [10] | outcome [11] | outcome [12] | outcome [13] | Potency [14] | outcome [18] | Potency [19] | Potency [15] | Potency [16]

CCOC(=O)CC(=O)C(=O)OCC
inactive: Potency [1] | Potency [2] | Potency [3] | Potency [20] | outcome [17] | outcome [6] | Potency [7] | outcome [9] | Potency [10] | outcome [11] | outcome [12] | outcome [13] | Potency [14] | outcome [18] | Potency [15] | Potency [16]

CCC(=O)OC/C=C/c1ccccc1
inactive: Potency [1] | Potency [2] | Potency [3] | Potency [4] | outcome [17] | outcome [6] | Potency [7] | outcome [9] | Potency [10] | outcome [11] | outcome [12] | outcome [13] | Potency [14] | outcome [18] | Potency [19] | Potency [15] | Potency [16]

Nc1ccc(S(=O)(=O)O)cc1
inactive: Potency [1] | Potency [2] | Potency [3] | Potency [20] | outcome [17] | outcome [6] | Potency [7] | outcome [9] | Potency [10] | outcome [11] | outcome [12] | outcome [13] | Potency [14] | outcome [18] | Potency [19]

C[N+]1(C)CCC(=C(c2ccccc2)c2ccccc2)CC1
inactive: Potency [1] | Potency [2] | Potency [3] | Potency [4] | fluorescence, relative to Rose Bengal [17] -0.257% [at 18.6 µM] | fluorescence, % of fluorescein control [6] -0.0806% [at 18.6 µM] | fluorescence, % of triamterene [7] 0.577% [at 18.6 µM] | fluorescence, % of fluorescent control [8] -0.153% [at 18.6 µM] | fluorescence, % of fluorescein [9] -0.0107% [at 18.6 µM] | fluorescence, % of fluorescent control [10] -0.269% [at 18.6 µM] | activity change [11] -0.0334% [at 18.6 µM] | fluorescence, % of fluorescent control [12] -0.165% [at 18.6 µM] | fluorescence, % of Rose Bengal [13] 0.107% [at 18.6 µM] | fluorescence, % of fluorescent control [14] -0.143% [at 18.6 µM] | fluorescence, % of fluorescein control [18] 0.0841% [at 18.6 µM] | Potency [15] | Potency [16]

CCCCOC(=O)CCS
inactive: Potency [1] | Potency [2] | Potency [3] | Potency [20] | outcome [17] | outcome [6] | Potency [7] | outcome [9] | Potency [10] | outcome [11] | outcome [12] | outcome [13] | Potency [14] | outcome [18] | Potency [19] | Potency [15]

CC(C)C(=O)O
inactive: Potency [1] | Potency [2] | Potency [3] | Potency [20] | outcome [17] | outcome [6] | Potency [7] | outcome [8] | outcome [9] | Potency [10] | outcome [11] | outcome [12] | outcome [13] | Potency [14] | Potency [19] | Potency [15] | Potency [16]

CCCCCCCC/C=C\CCCCCCCC(=O)OC
inactive: Potency [1] | Potency [2] | Potency [3] | Potency [4] | outcome [17] | outcome [6] | Potency [7] | outcome [8] | outcome [9] | Potency [10] | outcome [11] | outcome [12] | outcome [13] | Potency [14] | outcome [18] | Potency [19] | Potency [15]

CCn1cc(C(=O)O)c(=O)c2cc(F)c(N3CCNCC3)nc21
inactive: Potency [1] | Potency [2] | Potency [3] | Potency [20] | fluorescence, relative to Rose Bengal [17] 0.819% [at 18.6 µM] | fluorescence, % of fluorescein control [6] -0.0415% [at 18.6 µM] | fluorescence, % of triamterene [7] -0.37% [at 18.6 µM] | fluorescence, % of fluorescein [9] -0.0016% [at 18.6 µM] | fluorescence, % of fluorescent control [10] -0.0171% [at 18.6 µM] | activity change [11] 0.0215% [at 18.6 µM] | fluorescence, % of fluorescent control [12] -0.252% [at 18.6 µM] | fluorescence, % of Rose Bengal [13] -0.483% [at 18.6 µM] | fluorescence, % of fluorescent control [14] -0.0969% [at 18.6 µM] | fluorescence, % of fluorescein control [18] -0.0379% [at 18.6 µM] | fluorescence, % of fluorescent control [19] -0.0048% [at 18.6 µM]

CNC(=O)N(c1ccccc1)c1ccccc1
inactive: Potency [1] | Potency [2] | Potency [3] | Potency [4] | outcome [6] | Potency [7] | outcome [8] | outcome [9] | Potency [10] | outcome [11] | outcome [12] | outcome [13] | Potency [14] | outcome [18] | Potency [19]

CO[C@H]1O[C@H](CO)[C@@H](O)[C@H](O)[C@H]1O
inactive: Potency [1] | Potency [2] | Potency [3] | Potency [4] | outcome [17] | outcome [6] | Potency [7] | outcome [9] | Potency [10] | outcome [11] | outcome [12] | outcome [13] | Potency [14] | Potency [19]

O=S(=O)(c1ccccc1)c1ccc(Cl)cc1
inactive: Potency [1] | Potency [2] | Potency [3] | Potency [20] | outcome [17] | outcome [6] | Potency [7] | outcome [8] | outcome [9] | Potency [10] | outcome [11] | outcome [12] | outcome [13] | Potency [14] | Potency [19] | Potency [15] | Potency [16]

COc1ccccc1N=Nc1c(S(=O)(=O)O)cc2cc(S(=O)(=O)O)cc(NC(C)=O)c2c1O
inactive: Potency [1] | Potency [2] | Potency [3] | Potency [4] | outcome [17] | outcome [6] | Potency [7] | outcome [8] | outcome [9] | Potency [10] | outcome [11] | outcome [12] | outcome [13] | Potency [14] | outcome [18] | Potency [19] | Potency [15] | Potency [16]
